Screens: PubChem, National Center for Advancing Translational Sciences (NCATS)
Shown is part of a subset that was picked to be rich in hits.
ClpP mod: qHTS Assay for Activators of ClpP | purified B. subtilis ClpP, FRET peptide cleavage, 20 min | 340,000 tested, 1.9% active | ATP-dependent Clp protease proteolytic subunit (Bacillus subtilis (strain 168)), P80244 | Potency, µM (titrated, usually from 57.5 µM), inactives show at the highest dose activity change, negative = active; active = well fitted falling curve with a large enough effect; inconclusive = small, poorly fitted or top-dose-only effect; inactive = no such curve, though single readings can be large or run the other way; also: potency is read from the fitted curve at half-maximal effect; the source files actives as falling curves though it sought activators and does not explain the sign; nearly all actives have a fitted effect of over 65% in size
Target sequence (P80244 whole entry, looked up): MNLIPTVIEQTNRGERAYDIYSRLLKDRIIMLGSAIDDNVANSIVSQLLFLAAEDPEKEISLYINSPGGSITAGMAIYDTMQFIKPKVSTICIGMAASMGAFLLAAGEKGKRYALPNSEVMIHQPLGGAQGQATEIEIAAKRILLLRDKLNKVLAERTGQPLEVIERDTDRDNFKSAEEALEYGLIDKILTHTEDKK
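Buffer: 100 mM Tris/HCl pH8, 100 mM KCl, 0.05% low protease BSA, 2.5% glycerol, 0.01% Tween-20. ClpP 10 microg/mL final; 20 min RT; delta FRET normalized to ADEP and DMSO controls.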
LDHA block: qHTS assay for inhibitors of human lactate dehydrogenase; L-lactate dehydrogenase A chain (Homo sapiens), P00338; purified LDHA, NADH/diaphorase-resazurin fluorescence; hits give low values; activity change, % (values are at about 110 or 230 µM); 480,000 tested, 0.15% active; AID 1347041, 2019; in the data active = activity change below about -30%; inconclusive = mostly about -25% to -30%;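 also: plate controls were DMSO wells for no effect and wells without enzyme for full effect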
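LDH5 2 nM; NADH 0.06 mM, pyruvate 0.2 mM; 200 mM Tris pH 7.4, EDTA, Tween-20; 5 min RT. Detection: diaphorase 0.133 mg/mL + resazurin 37 µM, fluorescence ex540/em590 at 0 and 20 min; normalized to enzyme-free and DMSO wells.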
Mito fusion yeast: qHTS Assay for Small Molecule Inhibitors of Mitochondrial Division or Activators of Mitochondrial Fusion; Potency, µM (series often up to 46.1 µM), for the others: top-dose growth rescue (activation), hits mostly activators; AID 485298, 2010; S. cerevisiae fusion-defective mutant growth rescue, CellTiterGlo 48 h; 320,000 tested, 0.23% active; also: potency is read from the fitted curve at half-maximal effect; % of control where 0% means no effect; nearly all actives have a fitted effect of over 45% in size
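Compounds are tested for their ability to restore growth of mitochondrial fusion-defective yeast strains at non-permissive 37C in YPEG medium over 48 hours. Viability is quantified by luciferase luminescence.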
S-ASM inh: Inhibitors of Secretory Acid Sphingomyelinase (S-ASM): qHTS. Sphingomyelin phosphodiesterase (Homo sapiens), P17405. placental ASM, HMU-PC fluorogenic substrate, 60 min. Potency, µM (doses to about 57.5 µM), for inactives: top-dose activity change, negative = inhibition, most hits filed as inhibitors. 340,000 tested, 0.006% active; also: potency is read from the fitted curve at half-maximal effect
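Human placenta-derived ASM preincubated with compound 10 min at room temperature, then reacted with 9 uM (final) fluorogenic HMU-PC substrate for 60 min at 37 C. Stop solution raises pH to 10; fluorescence read at Ex 386/Em 447 nm.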
RGS4 inh: Inhibitors of Regulator of G Protein Signaling (RGS) 4: qHTS | Regulator of G-protein signaling 4 (Homo sapiens), P49798 | AID 504845, 2011 | 390,000 tested, 0.039% active | Potency, µM (titrated, usually from 114 µM), for the others: top-dose activity change, negative = inhibition, hits mostly inhibitors | Transcreener GDP fluorescence polarization, RGS4-accelerated GTP hydrolysis; also: potency is read from the fitted curve at half-maximal effect; % is scaled to controls: 0 for no effect and ±100 for the full control effect; nearly all actives have a fitted effect of over 75% in size
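MLSMR compounds (23 nl, pin-transferred) preincubated 10 min at room temperature with a 500nM (2x) first reagent, then RGS4 at 900nM (2x) plus Transcreener GDP mix added; fluorescence polarization (620/688 nm) read before and after 90 min at 30 °C.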
IDH1 R132H inh: qHTS for Inhibitors of mutant isocitrate dehydrogenase 1 (IDH1): qHTS; IDH1-R132H enzyme, NADPH consumption, diaphorase/resazurin fluorescence; Potency, µM (titrated, usually from 76.6 µM), inactives show at the top dose activity change, negative = inhibition, most hits filed as inhibitors; 390,000 tested, 0.093% active; AID 602179, 2012; also: potency is read from the fitted curve at half-maximal effect; % is scaled to controls: 0 for no effect and ±100 for the full control effect; nearly all actives have a fitted effect of over 65% in size
Target sequence (O75874 whole entry R132H, stated change not applied): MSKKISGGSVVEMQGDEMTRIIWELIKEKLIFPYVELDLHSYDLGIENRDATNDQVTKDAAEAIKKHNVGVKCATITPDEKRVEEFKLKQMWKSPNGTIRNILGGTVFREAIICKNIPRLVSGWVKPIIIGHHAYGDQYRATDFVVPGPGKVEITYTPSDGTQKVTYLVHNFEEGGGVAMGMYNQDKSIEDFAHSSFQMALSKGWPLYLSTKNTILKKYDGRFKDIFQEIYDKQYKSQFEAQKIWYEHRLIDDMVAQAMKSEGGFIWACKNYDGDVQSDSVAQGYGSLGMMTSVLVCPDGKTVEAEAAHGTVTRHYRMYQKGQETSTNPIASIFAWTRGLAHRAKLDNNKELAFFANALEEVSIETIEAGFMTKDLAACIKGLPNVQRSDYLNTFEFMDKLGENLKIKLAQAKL
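IDH1-R132H (0.5 ug/mL dispensed) in pH 7.5 Tris buffer was preincubated 30 min with compound, then given a substrate mix of 0.016 mM NADPH and 2 mM alpha-KG for 80 min at room temperature; remaining NADPH was read by diaphorase/resazurin fluorescence.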
* = called active by the depositor; [ ] = another dose, or the depositor's remark. Unless noted, calls follow the shape of the dose curve; as a rule, active = well fitted curve in the direction sought with a large enough effect; inconclusive = small, poorly fitted or top-dose-only effect, or another doubt; inactive = no such curve, though single readings can be large; an effect the other way counts as inactive or inconclusive.

`C[C@H](NS(=O)(=O)/C=C/c1ccccc1)C(=O)OCC(=O)c1c[nH]c2ccccc12` gave LDHA block 4.
`CCOc1cc(S(=O)(=O)N(CC)CC)c(OCC)cc1-n1cnnn1` gave ClpP mod 16µM*, LDHA block 1, Mito fusion yeast 2%, S-ASM inh -1%, RGS4 inh 20% and IDH1 R132H inh 0%.
`C=C(C)COc1ccc(-c2nc(N)ncc2-c2ccc(OC)cc2)c(O)c1` gave Mito fusion yeast -5%.
COc1nnc(-c2ccc(C)c(S(=O)(=O)NC(C)C)c2)c2ccccc12 was read as ClpP mod -1%, LDHA block -4, Mito fusion yeast 10%, S-ASM inh 0%, RGS4 inh -3% and IDH1 R132H inh 26%.
`O=C(Cc1ccc(Cl)cc1)NNS(=O)(=O)c1ccc([N+](=O)[O-])cc1` gave ClpP mod 0%, LDHA block 8, Mito fusion yeast 4%, S-ASM inh 0%, RGS4 inh -6% and IDH1 R132H inh 3%.
Screening CN1CCN(CC(=O)NN(Cc2ccccc2)c2ccccc2)CC1 returned ClpP mod -2%, LDHA block -44*, Mito fusion yeast 9%, S-ASM inh 2%, RGS4 inh 6% and IDH1 R132H inh 3%.
Screening CCCOC1CCCN(C(=O)CCc2nnc(-c3ccc4c(c3)OCO4)o2)C1 (stereo not drawn) returned ClpP mod 20µM*, LDHA block 1, Mito fusion yeast 0%, S-ASM inh 3%, RGS4 inh 9% and IDH1 R132H inh -3%.
`CC(C)CNc1nc(C(=O)Nc2ccc3[nH]ccc3c2)cs1` gave LDHA block 5.
CCc1cccc(CC)c1NC(=O)CSc1nc2ccccc2o1 was read as LDHA block -7.
`CCCCN(C(=O)CCC(=O)Nc1cc(C)on1)C(C(=O)NC1CCCC1)c1ccc(F)cc1` (stereo not drawn) gave LDHA block -6, Mito fusion yeast 4%, S-ASM inh -3%, RGS4 inh 3% and IDH1 R132H inh -16%.
COc1ccc(/C=C(/C#N)c2nc3ccccc3[nH]2)cc1C was read as LDHA block 2.
CC1CCc2[nH]c3ccc(C(=O)N(C)CC(=O)Nc4ccccc4Br)cc3c2C1 (stereo not drawn) was read as ClpP mod 16µM*, LDHA block -1, Mito fusion yeast inconclusive, S-ASM inh -16%, RGS4 inh 3% and IDH1 R132H inh 2%.
`NC(=O)c1ccc(-c2ccc(Br)cc2)o1` gave ClpP mod 28µM*, LDHA block -8, Mito fusion yeast -2%, S-ASM inh -8%, RGS4 inh -29% and IDH1 R132H inh -5%.
For Cc1cccc(CNC(=O)Cn2c(-c3cccs3)cc3ccccc32)c1 the results were ClpP mod 14µM*, LDHA block -1, RGS4 inh -21% and IDH1 R132H inh 11%.
`CCCC(C(=O)NC1CCCCC1)N(Cc1ccco1)C(=O)CNS(=O)(=O)c1ccccc1` (stereo not drawn) gave ClpP mod 0%, LDHA block -6, Mito fusion yeast -2%, S-ASM inh 0%, RGS4 inh 15%[11.4 µM] and IDH1 R132H inh 4%.
For CC1(C)CC(N2CCN(Cc3ccccc3)CC2)=CC(=[N+]2CCCCC2)C1 the results were LDHA block -43*, Mito fusion yeast -2%, S-ASM inh 3%, RGS4 inh -9% and IDH1 R132H inh 5%.
`CCOc1ccc(-c2nc(C#N)c(N3CCN(C)CC3)o2)cc1` gave ClpP mod inconclusive, LDHA block 4, Mito fusion yeast -5%, S-ASM inh -5%, RGS4 inh -12% and IDH1 R132H inh 4%.
Screening CC(C)C(=O)Nc1ccc2nc(SCC(=O)N3CCc4ccccc43)sc2c1 returned ClpP mod -6%, LDHA block -3, RGS4 inh 2% and IDH1 R132H inh 8%.
`COCCCn1c(=N)c(C(=O)NCc2ccco2)cc2c(=O)n3cccc(C)c3nc21` gave ClpP mod 4%, LDHA block -10, RGS4 inh -6% and IDH1 R132H inh 28%.
CSc1ccccc1OCc1cc(C(=O)NC(C)CCn2cccn2)no1 (stereo not drawn) was read as ClpP mod -4%, LDHA block 4, Mito fusion yeast -3%, S-ASM inh 2%, RGS4 inh 18% and IDH1 R132H inh -2%.
CC(C)c1ccc(C(=O)NCCC2=CCCCC2)cc1 was read as LDHA block 1.
For Cc1ccc2c(c1)c1ncnc(N3CCOCC3)c1n2C the results were ClpP mod 36%, LDHA block -3, Mito fusion yeast 0%, S-ASM inh inactive, RGS4 inh -5% and IDH1 R132H inh 2%.
`COc1cc(NC(=O)COc2ccc3c(C)cc(=O)oc3c2)cc(OC)c1` gave LDHA block 7.
For COc1cc(/C=C/C(=O)Nc2nnc(CC(C)C)s2)cc(OC)c1OC the results were ClpP mod 35µM*, LDHA block 0, Mito fusion yeast -2%, S-ASM inh 16%, RGS4 inh -21% and IDH1 R132H inh 4%.
Screening CCOC(=O)N1CCN(CC(=O)Nc2oc3ccccc3c(=O)c2-c2ccc(Cl)cc2)CC1 returned LDHA block 4.
CCCCCC(=O)N1C[C@@H](n2cc(-c3ccc(F)cc3)nn2)[C@H](O)C[C@@H]1c1ccc(C)cc1 was read as ClpP mod 0%, LDHA block -34* and IDH1 R132H inh -8%.
`Cc1ccc(NC(=O)CC(O)(c2nccn2C)C(F)(F)F)cc1` (stereo not drawn) gave LDHA block -14.
`COc1cc2cc(C(=O)O)n(C)c2c(OC)c1OC` gave ClpP mod 13µM*, LDHA block 1, Mito fusion yeast 0%, S-ASM inh 4%, RGS4 inh 23% and IDH1 R132H inh -3%.
